In PubChem BioAssay (NCATS):
Records with an inconclusive call do not appear. Activity calls are given as the source filed them. Calls come from the whole dose curve; as a rule, active = well fitted curve in the direction sought with a large enough effect; inconclusive = small, poorly fitted or top-dose-only effect, or another doubt; inactive = no such curve, though single readings can be large; an effect the other way counts as inactive or inconclusive.

Experiments:
[1] = Cellular Toxicity (caspase-3) Mesangial (AID 660); conditions: mesangial cells, normalized: DMSO 0%, 100 µM tamoxifen 100%; at 91.7 µM (top of the series);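 note: combined caspase 3 and 7 activity read by Caspase-Glo luminescence; cells exposed to compound for 16 h before the caspase read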
Outline: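 Caspase 3/7 activation measured by Caspase-Glo 3/7 luminescence (20 min, room temperature) following 16 h exposure of mesangial cells (1000/well); AC50 from Hill-equation fit, normalized to DMSO and 100 uM tamoxifen.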

[2] = Cellular Toxicity (caspase-3) SK-N-SH (AID 661);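 note: 0% = DMSO basal and 100% = 10 µM staurosporine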
Outline: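 Caspase 3/7 activation was read by luminogenic substrate cleavage after 16 hour treatment of SK-N-SH cells. Signal was scaled between DMSO and 10 uM staurosporine, and concentration-response data were fitted with the Hill equation for AC50.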

[3] = Cellular Toxicity (caspase-3) H-4-II-E (AID 663); conditions: H-4-II-E rat hepatoma, scaled: DMSO 0%, 100 µM tamoxifen 100%; at 92.2 µM (top of the series);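 note: cells exposed to compound for 16 hr before readout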
Outline: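 Caspase 3/7 activation measured in H-4-II-E cells in complete culture medium after 16 hr treatment at 37 °C, using luciferase-coupled substrate readout; AC50 values come from Hill-equation fits of normalized concentration-response data.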

[4] = Cellular Toxicity (caspase-3) Hek293 (AID 664); conditions: HEK293 caspase-3 activation, DMSO = 0%, 100 µM tamoxifen = 100%; at 92.2 µM (top of the series);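 note: cells exposed to compound for 16 h at 37 °C before readout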
Outline: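 Concentration-response qHTS: caspase 3/7 activation measured by luminescent aminoluciferin substrate cleavage after 16 h compound exposure of Hek 293 cells. AC50 from Hill equation, with DMSO as basal and 100 uM tamoxifen as 100%.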

[5] = Cellular Toxicity (caspase-3) N2a (AID 665);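 note: compound exposure lasted 16 h at 37 °C before readout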
Outline: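 Caspase-3/7 activation measured as luminescence from Caspase-Glo reagent (1 h, room temperature) after 16 h compound exposure of mouse N2a cells. AC50 values from Hill-equation concentration-response, scaled between DMSO and 10 uM staurosporine.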

[6] = Cellular Toxicity (caspase-3) NIH 3T3 (AID 666);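 note: caspase signal read after 16 h compound exposure; 0% = DMSO basal and 100% = 100 µM tamoxifen stimulation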
Outline: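 Caspase-Glo 3/7 luminescence reported caspase activation in 1000 NIH 3T3 cells/well after 16 h compound exposure at 37 C. DMSO set basal and 100 uM tamoxifen set 100% stimulation; concentration-response modeled with the Hill equation for AC50.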

[7] = Cellular Toxicity (caspase-3) Renal Proximal Tubule (AID 667); conditions: Potency: caspase-3 activation;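 note: cells exposed to compound for 16 hours at 37 °C before detection; 0% = DMSO basal and 100% = 10 µM staurosporine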
Outline: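 In qHTS format, rat primary proximal tubule cells seeded at 1000 per well are exposed to compounds for 16 hours at 37 °C. An increase in Caspase-Glo 3/7 luminescence indicates caspase activation.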

[8] = target: Cytochrome P450 3A4 (Homo sapiens) (UniProt P08684); assay: qHTS Assay for Inhibitors and Substrates of Cytochrome P450 3A4 (AID 884); note: % is set by controls: 0 for no effect and ±100 for the full control effect; nearly all actives have a fitted effect of over 50% in size
Chain of Cytochrome P450 3A4 (Homo sapiens) (P08684 whole entry, looked up): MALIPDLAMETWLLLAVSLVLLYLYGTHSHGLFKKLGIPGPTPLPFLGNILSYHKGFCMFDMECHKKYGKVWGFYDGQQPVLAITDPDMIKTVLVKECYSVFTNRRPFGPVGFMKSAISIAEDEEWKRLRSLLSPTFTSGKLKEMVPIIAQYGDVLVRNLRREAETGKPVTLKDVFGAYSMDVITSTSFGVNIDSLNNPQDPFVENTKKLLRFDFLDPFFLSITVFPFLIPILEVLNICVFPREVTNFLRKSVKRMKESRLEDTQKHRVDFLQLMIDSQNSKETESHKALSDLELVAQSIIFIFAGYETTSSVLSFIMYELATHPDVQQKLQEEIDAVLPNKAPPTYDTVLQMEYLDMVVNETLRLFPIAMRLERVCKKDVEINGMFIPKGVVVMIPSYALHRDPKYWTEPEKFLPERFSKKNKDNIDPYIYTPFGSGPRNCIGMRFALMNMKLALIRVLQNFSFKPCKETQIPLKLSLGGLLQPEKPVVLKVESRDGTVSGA
Outline: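 Luminescent readout of luciferin produced by CYP3A4 (20 nM) dealkylation of Luciferin-PPXE, 25 uM (its KM). NADPH-driven reaction ran 60 min at RT after 10 min compound preincubation; data scaled to 57 uM ketoconazole as 100% inhibition.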

[9] = Cell Viability - LYMP2-001 (AID 921);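 note: cells exposed to compound for 24 h at 37 °C; 0% = DMSO only and full inhibition = tetraoctylammonium bromide control wells; nearly all actives have a fitted effect of over 70% in size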
Outline: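 qHTS, 1536-well; lymphoblastoid cells, 24 hr compound, 37 C; ATP by CellTiter-Glo, 30 min RT; luminescence; Hill-fit AC50.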

CCc1ccccc1O
inactive: caspase-3 activation [1] -0.562% | outcome [2] | caspase-3 activation [3] -0.213% | caspase-3 activation [4] -1.55% | outcome [5] | outcome [6] | Potency [7] | Potency [8] | Potency [9]

O=[N+]([O-])c1cccc(C(F)(F)F)c1
inactive: caspase-3 activation [1] -1.76% | outcome [2] | caspase-3 activation [3] -0.931% | caspase-3 activation [4] 0.383% | outcome [5] | outcome [6] | Potency [7] | Potency [8] | Potency [9]

Nc1ccc([N+](=O)[O-])c(N)c1
inactive: caspase-3 activation [1] -0.0443% | outcome [2] | caspase-3 activation [3] -0.185% | caspase-3 activation [4] -0.316% | outcome [5] | outcome [6] | Potency [7] | Potency [8] | Potency [9]

O=Cc1cccc(Br)c1
inactive: caspase-3 activation [1] 1.82% | outcome [2] | caspase-3 activation [3] 2.2% | caspase-3 activation [4] 4.91% | outcome [5] | outcome [6] | Potency [7] | Potency [8] | Potency [9]

Cc1ccc(C(=O)O)cc1
inactive: caspase-3 activation [1] -0.126% | outcome [2] | caspase-3 activation [3] 1.11% | caspase-3 activation [4] 0.649% | outcome [5] | outcome [6] | Potency [7] | Potency [8] | Potency [9]

ClCCl
inactive: caspase-3 activation [1] -1.27% | outcome [2] | caspase-3 activation [3] -0.724% | caspase-3 activation [4] 1.14% | outcome [5] | outcome [6] | Potency [7] | Potency [8] | Potency [9]

CC1CCCO1 (stereo unspecified)
inactive: caspase-3 activation [1] -0.0447% | outcome [2] | caspase-3 activation [3] -0.992% | caspase-3 activation [4] -1.6% | outcome [5] | outcome [6] | Potency [7] | Potency [8] | Potency [9]

CCCCCO
inactive: caspase-3 activation [1] 1.64% | outcome [2] | caspase-3 activation [3] -0.271% | caspase-3 activation [4] -0.0419% | outcome [5] | outcome [6] | Potency [7] | Potency [8] | Potency [9]

O=C(O)CNC(=O)c1ccc([N+](=O)[O-])cc1
inactive: caspase-3 activation [1] -0.679% | outcome [2] | caspase-3 activation [3] 0.8% | caspase-3 activation [4] -2.43% | outcome [5] | outcome [6] | Potency [7] | Potency [8] | Potency [9]

CCCCCCCCCCCCC1CO1 (stereo unspecified)
inactive: caspase-3 activation [1] -0.00149% | outcome [2] | caspase-3 activation [3] 0.543% | caspase-3 activation [4] 1.51% | outcome [5] | outcome [6] | Potency [7] | Potency [8] | Potency [9]

Cc1ccc([N+](=O)[O-])c(N)c1
inactive: caspase-3 activation [1] -0.782% | outcome [2] | caspase-3 activation [3] -0.384% | caspase-3 activation [4] 0.555% | outcome [5] | outcome [6] | Potency [7] | Potency [8] | Potency [9]

CCCCC(CC)COCC1CO1 (stereo unspecified)
inactive: caspase-3 activation [1] -0.684% | outcome [2] | caspase-3 activation [3] -0.156% | caspase-3 activation [4] -2.33% | outcome [5] | outcome [6] | Potency [7] | Potency [8] | Potency [9]

CCCCCCCCC/C=C/CC1CC(=O)OC1=O (stereo unspecified)
inactive: caspase-3 activation [1] 0.816% | outcome [2] | caspase-3 activation [3] 1.69% | caspase-3 activation [4] 5.74% | outcome [5] | outcome [6] | Potency [7] | Potency [8] | Potency [9]

COc1ccc(N)c(C)c1
inactive: caspase-3 activation [1] 2.2% | outcome [2] | caspase-3 activation [3] 0.764% | caspase-3 activation [4] -0.876% | outcome [5] | outcome [6] | Potency [7] | Potency [8] | Potency [9]

Cc1ccccc1C(=O)O
inactive: caspase-3 activation [1] -0.934% | outcome [2] | caspase-3 activation [3] -0.229% | caspase-3 activation [4] -3.25% | outcome [5] | outcome [6] | Potency [7] | Potency [8] | Potency [9]

CCN(C(=O)N(CC)c1ccccc1)c1ccccc1
inactive: caspase-3 activation [1] 0.257% | outcome [2] | caspase-3 activation [3] 2.86% | caspase-3 activation [4] 0.606% | outcome [5] | outcome [6] | Potency [7] | Potency [8] | Potency [9]

Cc1cc(C)cc([N+](=O)[O-])c1
inactive: caspase-3 activation [1] -0.822% | outcome [2] | caspase-3 activation [3] 0.227% | caspase-3 activation [4] 0.15% | outcome [5] | outcome [6] | Potency [7] | Potency [8] | Potency [9]

C/C=C1\CC2C=CC1C2 (stereo unspecified)
inactive: caspase-3 activation [1] -0.567% | outcome [2] | caspase-3 activation [3] 0.51% | caspase-3 activation [4] -0.412% | outcome [5] | outcome [6] | Potency [7] | Potency [8] | Potency [9]

CCCCC(C=O)CC (stereo unspecified)
inactive: caspase-3 activation [1] 0.71% | outcome [2] | caspase-3 activation [3] 3.13% | caspase-3 activation [4] 1.03% | outcome [5] | outcome [6] | Potency [7] | Potency [8] | Potency [9]

FC(F)(F)c1cccc(Cl)c1
inactive: caspase-3 activation [1] -0.53% | outcome [2] | caspase-3 activation [3] 0.296% | caspase-3 activation [4] 0.768% | outcome [5] | outcome [6] | Potency [7] | Potency [8] | Potency [9]

C=CCOC(=O)CCCCCCCC
inactive: caspase-3 activation [1] 0.626% | outcome [2] | caspase-3 activation [3] -0.694% | caspase-3 activation [4] 1.74% | outcome [5] | outcome [6] | Potency [7] | Potency [8] | Potency [9]

CC(C)N(C)C
inactive: caspase-3 activation [1] 0.455% | outcome [2] | caspase-3 activation [3] 0.576% | caspase-3 activation [4] 1.04% | outcome [5] | outcome [6] | Potency [7] | Potency [8] | Potency [9]

c1ccsc1
inactive: caspase-3 activation [1] -0.223% | outcome [2] | caspase-3 activation [3] 0.78% | caspase-3 activation [4] -0.842% | outcome [5] | outcome [6] | Potency [7] | Potency [8] | Potency [9]

CCN(Cc1ccccc1)c1ccccc1
inactive: caspase-3 activation [1] -0.109% | outcome [2] | caspase-3 activation [3] 0.0577% | caspase-3 activation [4] -1.67% | outcome [5] | outcome [6] | Potency [7] | Potency [8] | Potency [9]
